AHR activator = activators of human aryl hydrocarbon receptor. AID 2796. activation, % at 5 µM. hit rate 2.5% among 320,000. P35869. AHR-responsive luciferase reporter cells, luminescence; in the data active = activation above about 47%
GRIN3A LBD mod = modulators (binders) of human NR3A ligand-binding domain; NR3A LBD differential scanning fluorimetry, Tm shift; 0% = protein alone, 100% = glycine-bound protein; Tm shift relative to glycine control, % at 25 µM; hit rate 2.5% among 340,000; AID 1259313;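 active = melting temperature shift of at least 10% of the positive control shift, at one fixed dose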
ADAM10 inh = inhibitors of human ADAM10; O14672; recombinant ADAM10, EDANS/DABCYL FRET peptide cleavage, 3 h; inhibition, % at 7 µM; hit rate 0.62% among 370,000; AID 720582;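 active = inhibition above a per-campaign cutoff equal to the mean of compounds falling between control-based bounds plus 3 SD, cut at about 20% in these data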
rCAG binder = r(CAG) repeat RNA binding | TO-PRO-1 dye displacement fluorescence | inhibition, % at 3 µM | hit rate 1.3% among 370,000;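 active = inhibition above the plate cutoff, the mean of all test compounds on that plate plus 3 SD, cut at about 35% in these data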;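 also: higher means more dye released from RNA so lower well fluorescence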
proKLK7 act = activates the human kallikrein-7 zymogen; P49862; purified proKLK7, EDANS-DABCYL substrate fluorescence; 100% is mature enzyme control, 0% vehicle; activation, % at 7 µM; hit rate 0.9% among 370,000; AID 652039;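 active = activation above the mean of all tested compounds plus 3 SD, computed per campaign excluding outliers beyond control limits, cut at about 13% in these data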
Target sequence (P49862 whole entry, looked up): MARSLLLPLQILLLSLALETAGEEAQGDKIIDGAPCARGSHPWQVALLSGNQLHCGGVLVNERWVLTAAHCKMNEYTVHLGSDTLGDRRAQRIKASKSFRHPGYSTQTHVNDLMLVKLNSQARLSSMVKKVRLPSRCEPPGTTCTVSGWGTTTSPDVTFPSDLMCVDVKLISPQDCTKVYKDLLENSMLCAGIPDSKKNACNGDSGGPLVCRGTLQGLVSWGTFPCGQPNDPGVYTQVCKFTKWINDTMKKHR
ADAM17 inh = ADAM17 inhibition, QFRET primary screen; hit rate 0.83% among 370,000; P78536; inhibition, % at 6.95 µM; recombinant ADAM17, EDANS/DABCYL FRET peptide cleavage;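 active = inhibition above the mean of compounds lying between control limits plus 3 SD, set per campaign, cut at about 8.5% in these data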
AHR act confirm = human AHR activation, confirmation. hit rate 87% among 2,300. activation, % at 9 µM. shares compounds with AHR activator. AID 2845. human cells, AHR-responsive luciferase reporter, luminescence; in the data active = activation above about 49%;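 also: HepG2 hepatoma cells carrying a DRE-driven firefly luciferase reporter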
PXR counter = counter-screen for AHR activators: human PXR activators | shares compounds with AHR activator | hit rate 88% among 2,300 | cell-based PXR reporter, luciferase luminescence | activation, % at 11.6 µM; in the data active = activation above about 11%;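 also: human hepatoma DPX-2 cells expressing full-length human PXR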
Target sequence (O75469 whole entry, looked up): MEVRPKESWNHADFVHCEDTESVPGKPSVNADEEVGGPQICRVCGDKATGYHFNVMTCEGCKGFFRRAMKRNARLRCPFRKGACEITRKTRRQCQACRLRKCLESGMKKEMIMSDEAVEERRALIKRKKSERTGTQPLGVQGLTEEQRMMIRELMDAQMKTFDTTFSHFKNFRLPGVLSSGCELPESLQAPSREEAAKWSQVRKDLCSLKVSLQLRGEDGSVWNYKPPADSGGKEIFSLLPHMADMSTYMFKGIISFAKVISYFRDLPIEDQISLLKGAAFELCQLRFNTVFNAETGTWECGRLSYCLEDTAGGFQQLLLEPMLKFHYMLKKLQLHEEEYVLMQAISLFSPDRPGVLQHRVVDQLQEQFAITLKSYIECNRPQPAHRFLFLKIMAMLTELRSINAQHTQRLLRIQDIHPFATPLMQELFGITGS
Of the large screens only hits and unclear results are named; the others gave an inactive call (follow-up assays come after a bar, where shown). Sampled rows, rich in hits. Any-hit rate of the full collection: about 7%.

CCC(=O)Nc1cccc(-c2csc(-c3ccccc3)n2)c1	AHR activator 105 | AHR act confirm 85 | PXR counter 21
COc1cccc(Nc2nc(-c3cccnc3)cs2)c1	AHR activator 108 | AHR act confirm 127 | PXR counter 13
Oc1ccc(C[C@@H](CN2CCCC2CN2C(=S)NC[C@@H]2Cc2ccccc2)N2C[C@H](Cc3ccccc3)N(CC3CCCCC3)C2=S)cc1 (stereo not given in full)	none (no result: AHR activator, GRIN3A LBD mod)
Cc1[nH]c2ccccc2c1CC(=O)Nc1ccc(Nc2cccnc2)c(-c2ccc(Oc3ccccc3)cc2)c1	none (no result: AHR activator, GRIN3A LBD mod)
O=[N+]([O-])c1cccc(C2=Nn3c(nnc3-c3ccccc3)SC2)c1	none (no result: AHR activator, GRIN3A LBD mod)
c1cc(SC2CCCCC2)cc(-c2nc3cnccn3c2NC2CCCCC2)c1	none
CCOC(=O)C(Cc1ccccc1)CP(=O)(OC)[C@@H](C)NC(=O)OCc1ccccc1 (stereo not given in full)	none (no result: AHR activator, GRIN3A LBD mod)
COC(=O)C1=C(C)N(Cc2ccccc2C(F)(F)F)C(=NCc2ccccc2C(F)(F)F)NC1c1ccc(Cl)cc1 (stereo not given)	none (no result: AHR activator, GRIN3A LBD mod)
O=C(Nc1ccc(Br)cc1)c1cccc(N2C(=O)C3CCCCC3C2=O)c1 (stereo not given)	AHR activator 114 | AHR act confirm inactive | PXR counter 18
CCCc1cc(=O)oc2cc(OCC(=O)NCc3cccs3)ccc12	AHR activator 87 | AHR act confirm inactive | PXR counter 44
Cc1nc2nc(-c3cccnc3)nn2c(C)c1Cl	AHR activator 98 | AHR act confirm 112 | PXR counter 29
COCCCNC(=O)c1cccn2c(=O)c3cc4ccccc4cc3nc12	AHR activator 92 | AHR act confirm 147 | PXR counter 13
Cc1c(NS(=O)(=O)c2ccc3c(c2)OCCO3)cccc1-c1nc2cccnc2s1	none
COc1ccccc1C(=O)N1CCC2CCN(C(=O)OC(C)(C)C)C2C1 (stereo not given)	none (no result: AHR activator, GRIN3A LBD mod)
COC(=O)C1=CN(c2ccc(F)cc2)C(N)=C(C#N)C1c1ccc(-c2ccccc2)cc1 (stereo not given)	none (no result: AHR activator, GRIN3A LBD mod)
O=C(OCc1cc(=O)n2ccsc2n1)c1ccccc1NCCO	AHR activator 79 | AHR act confirm 79 | PXR counter inactive
CCCCc1nnc(NC(=O)CSCc2cc(=O)n3cc(C)sc3n2)s1	none
Cc1noc(C)c1COc1ccccc1C(=O)NNC(=O)c1ccccc1F	AHR activator 92 | AHR act confirm 117 | PXR counter 73
COc1ccc(C#Cc2ccc3c(c2)c(=O)c2ccccc2n3C)cc1	AHR activator 91, GRIN3A LBD mod 12 | AHR act confirm 103 | PXR counter 14
O=C(CCc1ccccc1)N[C@H]1[C@H](OC(=O)c2ccco2)CCC[C@]12C(=O)N(Cc1ccccc1)c1ccccc12	none (no result: AHR activator, GRIN3A LBD mod)
COc1ccc(C(=O)N/C(=C\c2cn(C)c3ccccc23)C(=O)OCC(C)C)cc1	AHR activator 90 | AHR act confirm 60 | PXR counter 137
Cc1cc(N/C=C/C(=O)c2ccccc2)ccc1Br	AHR activator 94 | AHR act confirm 108 | PXR counter 11
COc1cccc(C#Cc2c(C=O)n(C)c3ccccc23)c1	AHR activator 110 | AHR act confirm 130 | PXR counter 43
Cc1ccc2[nH]c(-c3ccccc3)cc(=O)c2c1	AHR activator 135 | AHR act confirm inactive | PXR counter 57
N#Cc1ccccc1NC(=O)COc1ccccc1C(=O)Nc1ccccc1	AHR activator 93 | AHR act confirm 95 | PXR counter 41
COC(=O)[C@]12CCCCC=C1N(Cc1ccccc1)C(=O)[C@H](CC(=O)NCc1cccc3ccccc13)C2	none (no result: AHR activator, GRIN3A LBD mod)
O=[N+]([O-])c1cccc(/C([O-])=C(/C(=S)Nc2ccccc2)[n+]2ccccc2)c1	AHR activator 83 | AHR act confirm inactive | PXR counter 159
CCC(=O)N(C)/C=C1\Sc2ccccc2C1=O	none
CN1CCN(CCCNC(=O)c2cc3c(-c4ccc(Cl)cc4)nn(C)c3s2)CC1	AHR activator 98 | AHR act confirm 102
COc1ccc(-c2cc(C(=O)N3CCN(S(=O)(=O)c4ccc(C)cc4)CC3)[nH]n2)cc1	AHR activator 111 | AHR act confirm inactive | PXR counter 13
COc1cc2[nH]c(-c3cccc(F)c3)cc(=O)c2cc1OC	AHR activator 91 | AHR act confirm 54
O=C1NC2(Nc3ccccc31)C(=O)Nc1ccc(Br)cc12 (stereo not given)	none
CC(C)(C)c1nnc(NC(=O)Nc2ccc(Cl)cc2)s1	none
Oc1cccc(-c2nc3ccccc3s2)c1	AHR activator 86 | AHR act confirm 58 | PXR counter 12
Cc1c2ccccc2nc2c(F)c(N(C)C)c(F)c(F)c12	AHR activator 122 | AHR act confirm inactive | PXR counter 46
CCOC(=O)C1=C(C(=O)OCC)C2N(Cc3ccc(Br)cc3)c3ccccc3[C@@]23C[C@@H](C(=O)OC)N(S(=O)(=O)c2cccs2)C3=N1 (stereo not given in full)	none (no result: AHR activator, GRIN3A LBD mod)
COC(=O)[C@H](C(C)C)N1Cc2nnn(CC3CCCCC3)c2-c2cc(F)ccc2S1(=O)=O	none (no result: AHR activator, GRIN3A LBD mod)
Clc1ccc(-c2nnc(SCc3cccc4ccccc34)n2Cc2ccco2)cc1	none (no result: AHR activator, GRIN3A LBD mod)
O=C(/C=C/c1ccco1)NC(=S)Nc1cccc(-c2nc3ccccc3s2)c1	AHR activator 82 | AHR act confirm 118 | PXR counter 33
c1ccc(Nc2nc(-c3cccnc3)cs2)nc1	AHR activator 166, GRIN3A LBD mod 34 | AHR act confirm 74 | PXR counter 41
Cc1ccc(C(=O)NNC(=O)C2CCN(S(=O)(=O)c3ccc(Cl)cc3)CC2)cc1	none
S=C1NC(c2cccs2)=CC(c2ccc(Br)cc2)N1 (stereo not given)	AHR activator 117 | AHR act confirm 111 | PXR counter 60
CNC(=O)CSc1nc2c([nH]c3ccccc32)c(=O)n1CCOC	none
FC(F)(F)c1ccccc1C(C#Cc1ccccc1)NCc1ccc2c(c1)OCO2 (stereo not given)	none (no result: AHR activator, GRIN3A LBD mod)
O=C(CCc1ccccc1)N[C@H]1[C@@H](OC(=O)c2cnccn2)CCC[C@]12C(=O)N(Cc1ccccc1)c1ccccc12	none (no result: AHR activator, GRIN3A LBD mod)
c1nc(SSc2ncnc3nc[nH]c23)c2[nH]cnc2n1	none (no result: AHR activator)
CSCCC(C(=O)Nc1c(C)cccc1C)n1c(COc2ccc(C)cc2)nc2ccccc21 (stereo not given)	none (no result: AHR activator, GRIN3A LBD mod)
NC1=NC(=O)/C(=C/c2ccccc2OCC(=O)Nc2ccc(F)cc2)S1	none
CC1=C(C(=O)OC2CCC(C)CC2)C(c2ccc(O)c([N+](=O)[O-])c2)NC(=O)N1 (stereo not given)	none
COc1ccccc1-n1cc(-c2ccccc2)[nH]c1=S	AHR activator 102 | AHR act confirm 106 | PXR counter 49
COc1ccccc1NC(=O)OC1CC2CC1[C@H]1CCCCN1[C@H]2C (stereo not given in full)	none (no result: AHR activator, GRIN3A LBD mod)
COc1ccccc1-c1nnc(-c2ccc(C)cc2)o1	AHR activator 81 | AHR act confirm 123 | PXR counter 39
COc1cc2[nH]c(-c3ccc(C)cc3)cc(=O)c2cc1OC	AHR activator 134 | AHR act confirm 78 | PXR counter 13
COC(=O)[C@]12C[C@H](CC(=O)N3CCOCC3)C(=O)N(CCC3=CCCCC3)C1=C[C@H](C1CCCC1)O[C@@H]2C	none (no result: AHR activator, GRIN3A LBD mod)
COc1ccc(C=C(C#N)C(=O)c2ccccc2)cc1	none (no result: AHR activator, GRIN3A LBD mod)
Cc1ccc(C)c(Nc2nc(-c3cccnc3)cs2)c1	AHR activator 82, GRIN3A LBD mod 20 | AHR act confirm 90 | PXR counter 26

Bioassay records deposited in PubChem by several laboratories.
